According to PubChem BioAssay AID1159580 (chemical genetic matrix, 2015):
Values joined by “and” are separate entries in the source; they are usually repeats but may differ in a detail not shown here. Equal values may be shown once. Screen size: about 5,500 compounds; about 2,000 (36%) were called active. Roughly 18% stayed inconclusive and do not appear here. Rule as the data show it: active = normalized growth mostly below about 0.91 (no sharp cut-off); inconclusive = no clear call, values can overlap the other calls; inactive = mostly above about 0.92. The list shows a part of the results.

Assay: chemical genetic growth profiling, strain panel (AID 1159580);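 also: tested at 20 µM; growth read once vehicle control cultures reached saturation at 30 °C; 1 = growth at the plate median or of vehicle wells; lower values mean less growth of the strain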
Conditions: S. cerevisiae deletion strains, growth OD

Measured: normalized growth

CC(=O)OCC(=O)[C@@]1(O)CCC2C3CCC4=CC(=O)CC[C@]4(C)C3C(=O)C[C@@]21C (stereo not given in full)
inactive: locus YAL021C, strain ccr4, hits give low values 0.988 | locus YAL026C, strain drs2, hits give low values 1.01 | locus YAL030W, strain snc1, hits give low values 0.985 | locus YBL061C, strain skt5, hits give low values 0.965 | locus YBR009C, strain hhf1, hits give low values 0.998 | locus YBR021W, strain FUR4, hits give low values 1.01 | locus YBR023C, strain chs3, hits give low values 0.989 | locus YBR171W, strain sec66, hits give low values 0.969 | locus YBR229C, strain ROT2, hits give low values 1.01 | locus YBR231C, strain swc5, hits give low values 0.951 | locus YBR279W, strain paf1, hits give low values 0.997 | locus YCL011C, strain gbp2, hits give low values 1.01 | locus YCL016C, strain dcc1, hits give low values 1.02 | locus YCL029C, strain bik1, hits give low values 1.03 | locus YCL061C, strain MRC1, hits give low values 0.982 | locus YCL069W, strain vba3, hits give low values 0.98 | locus YCR088W, strain abp1, hits give low values 0.98 | locus YDL005C, strain med2, hits give low values 0.973 | locus YDL035C, strain GPR1, hits give low values 1 | locus YDL040C, strain nat1, hits give low values 0.963 | locus YDL074C, strain BRE1, hits give low values 1.01 | locus YDL101C, strain DUN1, hits give low values 1.01 | locus YDL134C, strain PPH21, hits give low values 1 | locus YDL185W, strain tfp1, hits give low values 1.03 | locus YDL192W, strain arf1, hits give low values 1.03 | locus YDR001C, strain nth1, hits give low values 0.974 | locus YDR069C, strain doa4, hits give low values 0.98 | locus YDR101C, strain arx1, hits give low values 1.02 | locus YDR137W, strain rgp1, hits give low values 1 | locus YDR159W, strain sac3, hits give low values 0.963 | locus YDR162C, strain NBP2, hits give low values 1.01 | locus YDR195W, strain ref2 0.913 | locus YDR297W, strain sur2, hits give low values 0.989 | locus YDR318W, strain mcm21, hits give low values 1.01 | locus YDR334W, strain swr1, hits give low values 0.968 | locus YDR335W, strain msn5, hits give low values 0.969 | locus YDR388W, hits give low values 1.03 | locus YDR392W, strain spt3, hits give low values 1.04 | locus YDR502C, strain sam2, hits give low values 1.04 | locus YEL003W, strain gim4, hits give low values 0.968 | locus YEL037C, strain rad23, hits give low values 0.976 | locus YEL061C, strain CIN8 (second series), hits give low values 0.983 | locus YEL061C, strain CIN8, hits give low values 1.01 | locus YER015W, strain faa2, hits give low values 0.992 | locus YER016W, strain bim1, hits give low values 0.988 | locus YER110C, hits give low values 1.04 | locus YER111C, strain swi4, hits give low values 0.971 | locus YER155C, strain BEM2 (second series), hits give low values 0.97 | locus YER155C, strain BEM2, hits give low values 1 | locus YER167W, strain BCK2, hits give low values 1.01 | locus YFR010W, strain ubp6, hits give low values 0.977 | locus YGL078C, strain dbp3, hits give low values 1.03 | locus YGL086W, strain mad1, hits give low values 0.994 | locus YGL167C, strain pmr1, hits give low values 0.952 | locus YGL173C, strain kem1, hits give low values 0.955 | locus YGL227W, strain vid30, hits give low values 0.983 | locus YGL240W, strain doc1, hits give low values 0.962 | locus YGL248W, strain PDE1, hits give low values 1.02 | locus YGL253W, strain hxk2, hits give low values 0.981 | locus YGR135W, strain pre9, hits give low values 1.03 | locus YGR252W, strain gcn5, hits give low values 1.05 | locus YHR013C, strain ard1, hits give low values 0.991 | locus YHR027C, strain rpn1, hits give low values 1 | locus YHR030C, strain SLT2, hits give low values 1 and 0.999 | locus YHR079C, strain IRE1 (second series), hits give low values 1.03 | locus YHR079C, strain IRE1, hits give low values 0.996 | locus YHR094C, strain hxt1, hits give low values 1.02 | locus YHR129C, strain ARP1, hits give low values 1 | locus YHR142W, strain chs7, hits give low values 0.978 | locus YHR200W, strain rpn10, hits give low values 1.03 | locus YIL066C, strain RNR3, hits give low values 1.01 | locus YIL073C, strain SPO22, hits give low values 1.06 | locus YIL125W, strain kgd1, hits give low values 1.02 | locus YIR030C, strain dcg1, hits give low values 1.03 | locus YJL092W, strain hpr5, hits give low values 0.968 | locus YJL095W, strain BCK1 (second series), hits give low values 0.992 | locus YJL095W, strain BCK1, hits give low values 1.02 | locus YJL115W, strain asf1, hits give low values 0.985 | locus YJL129C, strain trk1, hits give low values 0.922 | locus YJL134W, strain LCB3, hits give low values 1.01 | locus YJL154C, strain vps35, hits give low values 0.963 | locus YJL164C, strain tpk1, hits give low values 1 | locus YJL166W, strain qcr8, hits give low values 0.966 | locus YJL168C, strain set2, hits give low values 1.03 | locus YJL187C, strain SWE1 (second series), hits give low values 1.01 | locus YJR043C, strain POL32, hits give low values 0.993 | locus YJR066W, strain TOR1, hits give low values 0.973 | locus YJR075W, strain HOC1, hits give low values 1.01 | locus YKL009W, strain mrt4, hits give low values 1.02 | locus YKL068W, hits give low values 1.02 | locus YKL085W, strain MDH1 (second series), hits give low values 1.02 | locus YKL085W, strain MDH1, hits give low values 1.02 | locus YKL160W, strain elf1, hits give low values 0.961 | locus YKR001C, strain vps1, hits give low values 1.04 | locus YKR026C, strain gcn3, hits give low values 0.974 | locus YKR091W, strain srl3, hits give low values 0.974 | locus YLL001W, strain dnm1, hits give low values 0.93 | locus YLL026W, hits give low values 0.994 | locus YLL041C, strain sdh2, hits give low values 0.98 | locus YLR027C, strain aat2, hits give low values 0.961 | locus YLR039C, strain RIC1, hits give low values 1 | locus YLR058C, strain SHM2, hits give low values 1.01 | locus YLR102C, strain apc9, hits give low values 1.03 | locus YLR113W, strain HOG1, hits give low values 0.986 | locus YLR221C, strain rsa3, hits give low values 1.01 | locus YLR258W, strain gsy2, hits give low values 0.995 | locus YLR262C, strain YPT6 (second series), hits give low values 0.951 | locus YLR262C, strain YPT6, hits give low values 1.05 | locus YLR268W, strain sec22, hits give low values 1.04 | locus YLR320W, strain mms22, hits give low values 0.993 | locus YLR330W, strain CHS5, hits give low values 1.01 | locus YLR342W, strain FKS1 (second series), hits give low values 0.987 | locus YLR342W, strain FKS1, hits give low values 0.963 | locus YLR357W, strain rsc2, hits give low values 0.974 | locus YLR370C, strain arc18, hits give low values 0.973 | locus YLR371W, strain rom2, hits give low values 1.02 | locus YLR384C, strain iki3, hits give low values 0.974 | locus YLR418C, strain cdc73, hits give low values 1.08 | locus YML016C, strain PPZ1, hits give low values 1.01 | locus YML032C, strain rad52, hits give low values 1.04 | locus YML120C, strain ndi1, hits give low values 0.967 | locus YML124C, strain tub3, hits give low values 1.03 | locus YMR058W, strain fet3, hits give low values 0.971 | locus YMR078C, strain ctf18, hits give low values 1.04 | locus YMR125W, strain sto1, hits give low values 0.988 | locus YMR129W, hits give low values 0.991 | locus YMR205C, strain PFK2, hits give low values 0.983 | locus YMR223W, strain ubp8, hits give low values 1.04 | locus YMR231W, strain pep5, hits give low values 0.972 | locus YMR263W, strain SAP30, hits give low values 1.01 | locus YMR307W, strain GAS1, hits give low values 0.923 | locus YNL067W, strain RPL9B, hits give low values 1.01 | locus YNL071W, strain lat1, hits give low values 1.01 | locus YNL153C, strain GIM3, hits give low values 1.01 | locus YNL183C, strain NPR1, hits give low values 0.953 | locus YNL209W, strain ssb2, hits give low values 0.998 | locus YNL233W, strain BNI4, hits give low values 1.01 | locus YNL248C, strain rpa49, hits give low values 1 | locus YNL250W, strain rad50, hits give low values 1.05 | locus YNL271C, strain bni1, hits give low values 1.04 | locus YNL298W, strain CLA4, hits give low values 1.02 | locus YNL307C, strain MCK1, hits give low values 1.02 | locus YNL322C, strain KRE1 (second series), hits give low values 0.969 | locus YNL322C, strain KRE1, hits give low values 1.01 | locus YNR049C, strain mso1, hits give low values 0.977 | locus YNR052C, strain pop2, hits give low values 1.02 | locus YOL012C, strain htz1 1.93 | locus YOL147C, strain pex11, hits give low values 1.04 | locus YOR001W, strain rrp6, hits give low values 0.951 | locus YOR061W, strain CKA2, hits give low values 1.01 | locus YOR069W, strain VPS5, hits give low values 1.01 | locus YOR070C, strain gyp1, hits give low values 0.993 | locus YOR080W, strain dia2, hits give low values 0.956 | locus YOR083W, strain WHI5, hits give low values 0.959 | locus YOR106W, strain vam3, hits give low values 0.966 | locus YOR136W, strain idh2, hits give low values 1.03 | locus YOR144C, strain elg1, hits give low values 1.02 | locus YOR184W, strain ser1, hits give low values 1.05 | locus YOR231W, strain MKK1, hits give low values 0.995 | locus YOR265W, strain rbl2, hits give low values 0.991 | locus YOR270C, strain vph1, hits give low values 0.978 | locus YOR290C, strain snf2, hits give low values 1.01 | locus YOR316C, strain cot1, hits give low values 1.03 | locus YPL051W, strain arl3, hits give low values 0.989 | locus YPL055C, strain LGE1, hits give low values 1 | locus YPL078C, strain atp4, hits give low values 0.933 | locus YPL106C, strain sse1, hits give low values 1.02 | locus YPL240C, strain hsp82, hits give low values 0.984 | locus YPL241C, strain CIN2, hits give low values 1 | locus YPL256C, strain CLN2, hits give low values 0.962 | locus YPR119W, strain clb2, hits give low values 1.03 | locus YPR141C, strain kar3, hits give low values 1.04 | locus YPR163C, strain tif3, hits give low values 1.05 | locus YPR167C, strain met16, hits give low values 1.03 | strain wtn01, hits give low values 1.04
